Shown are actives, neighbours in structure and some others; about 10% of the full set was active somewhere.
RORg inh: inhibitors of mouse ROR gamma transcriptional activity; hit rate 5.4% among 310,000; Potency, µM (top dose mostly 53.6 µM), for the others: top-dose activity change, negative = inhibition, usual class: inhibitors; Drosophila S2 Gal4-RORgamma UAS-luciferase reporter, 20 h; P51450; further: on the % scale 0 is the no-effect control and ±100 the full control effect; nearly all actives have a fitted effect of over 60% in size
Target sequence (P51450 whole entry, looked up, the tested form may be a part): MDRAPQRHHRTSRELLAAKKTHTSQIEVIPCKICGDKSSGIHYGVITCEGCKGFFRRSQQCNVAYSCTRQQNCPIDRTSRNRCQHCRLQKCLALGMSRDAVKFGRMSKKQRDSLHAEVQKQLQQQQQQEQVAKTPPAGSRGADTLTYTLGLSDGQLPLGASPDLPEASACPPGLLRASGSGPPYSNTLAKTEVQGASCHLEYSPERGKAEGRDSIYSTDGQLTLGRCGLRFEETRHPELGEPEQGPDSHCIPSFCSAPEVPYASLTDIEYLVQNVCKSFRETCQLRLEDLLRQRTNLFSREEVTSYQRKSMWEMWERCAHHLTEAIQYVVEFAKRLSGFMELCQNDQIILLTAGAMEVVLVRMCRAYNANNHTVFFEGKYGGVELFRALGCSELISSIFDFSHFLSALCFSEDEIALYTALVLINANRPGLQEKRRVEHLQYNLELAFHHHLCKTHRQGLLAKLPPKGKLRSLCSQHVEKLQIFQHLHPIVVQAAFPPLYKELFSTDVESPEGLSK
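Luminescence from a UAS-regulated Photinus luciferase reporter in stably transfected Drosophila Schneider cells is measured; decreased signal marks ROR gamma inhibition. Fusion expression is induced by 700 uM copper sulfate for 20 hr.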
Gal4-VP16 FLuc: Gal4-VP16 reporter inhibition counter-screen; Drosophila S2 Gal4-VP16 UAS-luciferase, luminescence, 20 h; Potency, µM (highest dose often 53.6 µM), for the others: at the top dose activity, negative = inhibition, usual class: inhibitors; hit rate 3.5% among 310,000;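 further: Gal4-VP16 expression switched on by copper sulfate through the metallothionein promoter; on the % scale 0 is the no-effect control and ±100 the full control effect; nearly all actives have a fitted effect of over 50% in size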
KB-V1 cytotox: kills drug-selected multidrug resistant KB-V1 cells; Potency, µM (doses to about 46.1 µM), hits mostly cytotoxic; hit rate 3.4% among 400,000; KB-V1 MDR cells viability, CellTiter-Glo, 72 h; further: on the % scale 0 is the no-effect control and ±100 the full control effect; nearly all actives have a fitted effect of over 60% in size
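KB-V1, DMEM (no phenol red) + 10% FBS; cpd pin-transferred, titration series; 72 h, 37 degrees C; CellTiter-Glo, luminescence. Data normalized, curve-fit.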
MCF10A rerep: DNA re-replication induction in MCF 10a cells; MCF 10A DNA re-replication, Hoechst nuclear intensity, 48 h; Potency, µM (doses to about 46.1 µM), without a hit: top-dose activity, positive = re-replication, actives largely listed as activators; hit rate 2.9% among 350,000; AID 624296; further: % of control where 0% means no effect; nearly all actives have a fitted effect of over 50% in size
KB-3-1 cytotox: kills parental KB-3-1 adenocarcinoma cells. KB-3-1 viability, CellTiter-Glo ATP luminescence, 72 h. Potency, µM (doses to about 46.1 µM), actives largely listed as cytotoxic. hit rate 1.4% among 400,000. AID 1347075; further: on the % scale 0 is the no-effect control and ±100 the full control effect; nearly all actives have a fitted effect of over 60% in size
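72 h, 37 °C compound treatment of KB-3-1 parental cells; CellTiter-Glo added, 10 min, luminescence read. Data corrected against DMSO-only plates and normalized before curve fitting.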
SW480 rereplic: DNA re-replication induction in SW480 cells; Potency, µM (top dose mostly 46.1 µM), inactives show top-dose re-replication activation, hits mostly activators; SW480 DNA re-replication, Hoechst DNA content imaging, 48 h; AID 624297; hit rate 1.8% among 340,000; further: % of control where 0% means no effect; nearly all actives have a fitted effect of over 55% in size
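Hoechst fluorescence of nuclei (405 nm excitation, 500-530 nm emission) measured by plate-scanning imager after 48 hr compound exposure at 37 C; re-replication scored as increased number of nuclei with elevated intensity.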
An asterisk follows results filed as active; i = inactive; ? = inconclusive; nt = not tested or not shown; ! = not active in a repeat; [ ] = dose if it differs, or a comment. The call rests on the fitted dose curve; in most records, active means well fitted curve in the direction sought with a large enough effect; inconclusive means small, poorly fitted or top-dose-only effect, or another doubt; inactive means no such curve, though single readings can be large; an effect the other way counts as inactive or inconclusive. Potency means the concentration at half of the fitted maximal effect.

SMILES	RORg inh	Gal4-VP16 FLuc	KB-V1 cytotox	MCF10A rerep	KB-3-1 cytotox	SW480 rereplic
CCc1ccc(NC(=S)NC2CCN(Cc3ccccc3)CC2)cc1	10µM*	?	?	9.2%	?	nt
CCOC(=O)c1[nH]c(C)c(CCC(=O)Nc2ccccc2OCC)c1C	nt	nt	i	nt	i	nt
CCOC(=O)Cn1c(-c2cccnc2Cl)nc2cc(C)c(C)cc21	0.5%	3.9%	i	-30.7%	i	-5.2%
O=C(CN1C(=O)C2(OCCO2)c2ccccc21)c1ccc(Cl)cc1	10.7%	-1.9%	20.6µM*	12.9%	i	-0.5%
CCOC(=O)c1c(C)cc(C)n2c1nc1ccccc12	5.62µM*	5.5%	i	-1.3%	i	-1.6%
O=c1c(-c2cccs2)nc2cnc(N3CCOCC3)nc2n1-c1ccccc1	20.7%	-9.2%	nt	nt	nt	nt
Cc1ccccc1-n1nc(CSc2nc3ccccc3[nH]2)c(-c2ccccc2)c1N	?	?	18.4µM*	29.8%	?	10.4%
COc1ccc(-c2cc(-c3ccccc3)c(C#N)c(SCC(=O)O)n2)cc1	nt	nt	i	-0.2%	i	?
COc1nc(OC)nc(N2CCC(C(=O)NCc3ccco3)CC2)n1	-4.3%	4.9%	?	6.6%	i	-3.5%
CCSc1oc(-c2ccco2)nc1S(=O)(=O)c1ccc(Br)cc1	nt	nt	i	nt	i	nt
CCOc1ccc(CN2CCN(c3ncnc4scc(-c5ccccc5)c34)CC2)cc1	29.9%	14.2%	i	2.3%	i	4.7%
CO[C@H]1COC(=O)C/C=C\[C@@H](C)COC(=O)[C@@H](CCSC)NC(=O)C/C=C\[C@@H]1C	-30.2%[10 µM]	5.8%[10 µM]	nt	nt	nt	nt
O=C(NCCCn1ccnc1)c1cc(-c2cccs2)on1	-9.1%	0.5%	14.6µM*	15.0%	14.6µM*	3.9%
CC(=O)Nc1cc([N+](=O)[O-])ccc1OCc1ccccc1	nt	nt	18.4µM*	-0.9%	i	-0.8%
O=C(Nc1nc2n(n1)C(c1ccc(Cl)cc1)CC(c1ccc(Cl)cc1)N2)c1ccco1 (configuration not stated)	3.16µM*	3.55µM*	?	?	?	10.3%
O=[N+]([O-])c1ccccc1/C=N/N1CCN(c2ccc(Cl)cc2)CC1	34.6%	-0.5%	10.3µM*	16.2%	?	-5.1%
COc1ccc2c(c1)cc1c(=O)n(CC(=O)NC3CCCCC3)nc(C)n12	nt	nt	i	nt	i	nt
CN(CC(=O)Nc1ccccc1Br)C(=O)c1cccc(S(=O)(=O)N2CCc3ccccc32)c1	nt	nt	18.4µM*	?	i	4.9%
O=C(NC1CCCCCC1)c1c(O)nc2sccn2c1=O	nt	nt	14.6µM*	-3.2%	?	6.4%
CN1CCN(C(=O)CSc2nc(-c3cccs3)cc(-c3cccs3)c2C#N)CC1	10.4%	-5.3%	?	20.6µM*	?	?
Cc1cccc2cc(-c3nc4ccc(C(=O)O)cc4[nH]3)c(=O)oc12	2.82µM*	5.01µM*	i	7.7%	i	28.6%
CC1CCN(C(=O)CSc2nnc(-c3cc4ccccc4cc3O)n2Cc2ccco2)CC1	?	-0.9%	3.66µM*	7.2%	?	15.4%
COc1ccc(NS(=O)(=O)c2cc(NC(=O)c3ccc(=O)[nH]c3)ccc2C)cc1	nt	nt	?	11.3%	i	4.6%
COc1ccc(NC(=O)C2CCC(CNS(=O)(=O)c3ccc4c(c3)C(C)(C)C(=O)N4C)CC2)cc1 (configuration not stated)	nt	nt	i	nt	i	nt
c1ccc(-c2nc(N3CCCCCC3)c3ccccc3n2)nc1	1.12µM*	2.51µM*	?	?	3.66µM*	15.2%
SMILES	RORg inh	Gal4-VP16 FLuc	KB-V1 cytotox	MCF10A rerep	KB-3-1 cytotox	SW480 rereplic
NNc1nc2sc3c(c2c(=O)[nH]1)CCc1ccccc1-3	15.8µM*	17.8µM*	i	?	i	-2.4%
COc1ccc(OC)c(S(=O)(=O)NC2CC(=O)N(c3ccc(C)c(C)c3)C2)c1 (configuration not stated)	nt	nt	i	4.1%	i	-29.0%
COc1ccc2nc(NC(=O)CCc3cc(OC)c(OC)c(OC)c3)sc2c1	31.2%	-1.5%	20.6µM*	1.0%	i	9.1%
Cc1nnc(N2C(=O)c3oc4ccccc4c(=O)c3C2c2ccc(F)cc2)s1 (configuration not stated)	nt	nt	i	nt	i	nt
CC(=O)N/C(=C\c1ccccc1)C(=O)OCC(=O)N(C)C1CCCCC1	10.2%	0.1%	16.4µM*	-86.2%	i	?
CNC(=S)N/N=C/c1cn(CCOc2cccc(OC)c2)c2ccccc12	1µM*	5.01µM*	?	9.1%	i	-11.0%
COc1ccc(-c2cc3nc(-c4ccc(Br)cc4)cc(C(F)(F)F)n3n2)cc1	nt	nt	i	nt	i	nt
CCC(Cl)CC(Cl)C(Cl)C(Cl)C(Cl)C(C)Cl (configuration not stated)	3.0%	21.5%	nt	nt	nt	nt
Cc1cc(-c2c(C)[nH]n(-c3ccc(Cl)cc3)c2=O)n[nH]1	0.112µM*	0.631µM*	?	14.4%	?	?
C/C=C1\COC(C(=O)NCc2cccc(OC)c2OC)(C(F)(F)F)C=C1C=C(C)C (configuration not stated)	16.4%	-2.4%	nt	nt	nt	nt
CCOCCCn1c(=N)c(S(=O)(=O)c2ccc(Cl)cc2)cc2c(=O)n3cccc(C)c3nc21	nt	nt	?	nt	i	nt
CCSc1nnnn1-c1cccc(C(=O)O)c1	nt	nt	i	nt	i	nt
COc1ccc(-c2cn3ccccc3n2)cc1OC	5.1%	-16.1%	i	?	?	-11.6%
Cn1c(NC(=O)c2ccc(F)cc2)nc2ccccc21	0.447µM*	1.26µM*	i	-0.3%	?	?
CCOc1ccc(NC(=S)N(Cc2ccc(Cl)cc2)Cc2ccco2)cc1	12.6µM*	?	i	3.2%	i	-3.5%
O=[N+]([O-])c1cc(C(F)(F)F)ccc1Sc1nccn1Cc1ccccc1	-10.0%	-5.6%	i	?	i	3.0%
CN(Cc1ccccc1)C(=O)CC(=O)N(C)Cc1ccccc1	19.8%	-5.0%	i	-2.5%	i	2.4%
CCc1ccc(NC(=O)C2CCCN(S(=O)(=O)c3ccc4c(c3)oc(=O)n4C)C2)cc1 (configuration not stated)	nt	nt	i	nt	i	nt
CCOc1cc(NC(=S)NCc2ccco2)c(OCC)cc1NC(=O)CC(C)C	?	-16.1%	i	-2.6%	i	0.7%

Source: PubChem BioAssay (National Center for Advancing Translational Sciences (NCATS))
